{"source": "PubChem BioAssay AID2685", "about": "(National Center for Advancing Translational Sciences (NCATS), 2010)", "note": "Hit rate of the full screen: of about 320,000 compounds, about 2,100 (0.66%) were called active. Inconclusive results (about 53%) are left out. Calls come from the whole dose curve; as a rule, active = well fitted inhibition curve with a large enough effect in the signal ratio, with a control signal flat (not every such curve was filed as active); inconclusive = small, poorly fitted or top-dose-only effect, or effect the other way, or a change in a side signal; inactive = flat fitted curve, though single readings scatter; the % refers to the signal ratio. The sample as a whole holds a higher share of actives than the screen did. Potency is the fitted concentration of half-maximal effect.", "data": [{"test": "qHTS Assay for Lipid Storage Modulators in Drosophila S3 Cells;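 for cell number change: cells counted by Cell Tracker Red CMTPX staining in the red channel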; for lipid storage change, negative = inhibition: % is set by controls: 0 for no effect and ±100 for the full control effect", "conditions": "BODIPY lipid droplet fluorescence, 18-24 h, cells fed with added oleic acid; cell number change: measured here: cell count max response; series mostly up to 46.1 µM; lipid storage change, negative = inhibition: at the top concentration", "procedure,_shortened": "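Laser-scanning cytometry quantifies lipid droplet accumulation (500–530 nm total intensity; droplet/cell object ratio) in oleic acid-fed (400 uM added) Drosophila S3 cells treated with a concentration series. 20 uM Triacsin C defined 100% inhibition.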", "units": {"cell number change": "%"}, "values": [{"compound": "CCCc1cc(=O)c2c(O)cccc2o1", "lipid storage change, negative = inhibition": "0.102% (inactive)", "cell number change": -3.96}, {"compound": "Cc1cc(Br)cc2c1NC(=O)C2(O)CC(=O)c1ccco1", "note": "(stereo not given)", "cell number change": 3.68, "lipid storage change, negative = inhibition": "9.35% [at 9.22 µM] (inactive)"}, {"compound": "COc1ccc(S(=O)(=O)c2c(O)c3ccc(C(=O)Nc4ccccc4)cc3[nH]c2=O)cc1", "lipid storage change, negative = inhibition": "26.4% (inactive)", "cell number change": 23}, {"compound": "CC1Cc2ccccc2N1C(=O)COC(=O)C1=COCCO1", "note": "(stereo not given)", "lipid storage change, negative = inhibition": "8.97% (inactive)", "cell number change": -1.1}, {"compound": "COC(=O)C1(C)NC(c2ccc(O)cc2)C2C(=O)N(c3ccc(C)cc3)C(=O)C21", "note": "(stereo not given)", "lipid storage change, negative = inhibition": "-17% (inactive)", "cell number change": -4.99}, {"compound": "N#C/C(=C\\c1cccc([N+](=O)[O-])c1)c1nnc2n1CCCCC2", "Potency": "4.11 µM (active)"}, {"compound": "Cc1ccccc1S(=O)(=O)Nc1cccnc1", "lipid storage change, negative = inhibition": "4.78% (inactive)", "cell number change": 1.91}, {"compound": "COc1ccc(-c2nc(CN3CCC(C(=O)NCC4CCCO4)CC3)c(C)o2)cc1OC", "note": "(stereo not given)", "outcome": "inactive"}, {"compound": "NS(=O)(=O)c1ccc(N=Nc2c(O)c(C(=O)O)cc3ccccc23)cc1", "lipid storage change, negative = inhibition": "-1.28% (inactive)", "cell number change": -8.07}, {"compound": "CCOC(=O)CCn1cc(F)c(=O)n(Cc2ccccc2)c1=O", "outcome": "inactive", "cell number change": 12.1}, {"compound": "O=C(CCCCCNC(=O)c1ccccc1)N/N=C/c1ccccc1O", "Potency": "9.2 µM (active)", "cell number change": -19.4}, {"compound": "Oc1ccccc1-c1nc(NCc2ccccc2)c2ccccc2n1", "lipid storage change, negative = inhibition": "-0.207% (inactive)", "cell number change": 2.04}, {"compound": "COc1cc(-c2nc(CCNC(=O)c3ccco3)cs2)cc(OC)c1OC", "Potency": "18.4 µM (active)", "cell number change": -3.07}, {"compound": "CCOC(=O)c1cc2c(=O)n3cccc(C)c3nc2n(CCCOC)c1=NC(=O)c1cccnc1", "lipid storage change, negative = inhibition": "-13.8% (inactive)", "cell number change": -8.27}, {"compound": "COc1ccccc1C1=Nn2c(COc3ccccc3)nnc2SC1", "lipid storage change, negative = inhibition": "8.35% (inactive)", "cell number change": 23.6}, {"compound": "CCCCn1nnnc1SCC(=O)NNC(=O)c1ccco1", "lipid storage change, negative = inhibition": "-4.32% (inactive)", "cell number change": 1.07}, {"compound": "Cc1ccc(S(=O)(=O)NNC(=O)C2CCCCC2)cc1", "Potency": "0.651 µM (active)", "cell number change": 6.31}, {"compound": "Cc1nnsc1C(=O)N1CCN(c2ccc(F)cc2)CC1", "lipid storage change, negative = inhibition": "-2.21% (inactive)", "cell number change": 6.97}, {"compound": "CCc1ccc(CNC(=O)C2CCN(S(=O)(=O)N3CC(C)CC(C)C3)CC2)cc1", "note": "(stereo not given)", "outcome": "inactive", "cell number change": 14.3}, {"compound": "Cc1ccc(C(C)C)c(OCC(=O)NNC(=O)C(C(C)C)N2C(=O)c3ccccc3C2=O)c1", "note": "(stereo not given)", "Potency": "16.4 µM (active)", "cell number change": -20.9}, {"compound": "CC12CN(C(=O)c3ccc(Cl)cc3)C3(C#N)CC1CCC23C", "note": "(stereo not given)", "outcome": "inactive"}, {"compound": "COc1cc(CNC2CCCCCCC2)c(Br)cc1OCCO", "lipid storage change, negative = inhibition": "-10.5% (inactive)", "cell number change": -14}, {"compound": "CCCCn1c(CN2CCN(c3ccc(F)cc3)CC2)nc2c1c(=O)n(C)c(=O)n2C", "lipid storage change, negative = inhibition": "5.72% (inactive)", "cell number change": 2.55}, {"compound": "CCOC(=O)Cc1csc(SCC(=O)Nc2ccc(C)cc2F)n1", "lipid storage change, negative = inhibition": "31.2% (inactive)", "cell number change": -11}, {"compound": "O=c1[nH]c(COc2ccc(Br)cc2Cl)nc2ccccc12", "lipid storage change, negative = inhibition": "5.12% (inactive)", "cell number change": -15}, {"compound": "O=C1C(Cl)=C(N2CCCC2)C(=O)N1c1ccccc1F", "Potency": "1.46 µM (active)", "cell number change": 2.93}, {"compound": "C[C@H](C(=O)O)c1cccc(C(=O)c2ccccc2)c1", "lipid storage change, negative = inhibition": "-15.8% (inactive)", "cell number change": 5.73}, {"compound": "COc1cccc(C(=O)NCc2nnc(SCC(=O)Nc3nccs3)n2-c2cccc(C)c2)c1", "lipid storage change, negative = inhibition": "7.07% (inactive)", "cell number change": -7.27}, {"compound": "O=C(c1c[nH]c(C(=O)C(Cl)(Cl)Cl)c1)c1ccccc1F", "lipid storage change, negative = inhibition": "-19.6% (inactive)", "cell number change": -11.6}, {"compound": "Cc1ccc(NS(=O)(=O)c2cc(C(=O)O)ccc2Cl)cc1", "Potency": "2.31 µM (active)", "cell number change": -3.53}, {"compound": "CC(=O)c1ccc(OCC(=O)OCC(=O)Nc2sccc2C(N)=O)cc1", "Potency": "3.66 µM (active)", "cell number change": -10.9}, {"compound": "COc1ccc(NCc2nnc(SCC(=O)Nc3ccc(OC)cc3OC)o2)cc1", "lipid storage change, negative = inhibition": "8.16% (inactive)", "cell number change": 8.92}, {"compound": "O=C(CSc1ncnc2nc[nH]c12)c1ccc(Cl)cc1", "lipid storage change, negative = inhibition": "4.43% (inactive)", "cell number change": -11.7}, {"compound": "COc1cc(C2NC(=O)NC(C)=C2C(=O)OC(C)(C)C)ccc1OCC(N)=O", "note": "(stereo not given)", "lipid storage change, negative = inhibition": "5.76% (inactive)", "cell number change": 1.52}, {"compound": "COc1ccc(NC(=O)C2CCCCN2N)cc1OC", "note": "(stereo not given)", "lipid storage change, negative = inhibition": "-0.29% (inactive)", "cell number change": -2.19}, {"compound": "Cc1ccc(C2=NCCn3c2c2ccc([N+](=O)[O-])cc2[n+]3[O-])cc1", "Potency": "0.58 µM (active)", "cell number change": -25.9}, {"compound": "Cc1ccc(C)c(OCc2nnc(SCC(=O)NCc3ccc4c(c3)OCO4)o2)c1", "lipid storage change, negative = inhibition": "5.42% (inactive)", "cell number change": 17.4}, {"compound": "COc1cc2c(cc1OC)CN(c1ccc(-c3ccccc3OC)nn1)CC2", "lipid storage change, negative = inhibition": "-6.67% (inactive)", "cell number change": -18}, {"compound": "CCCOc1ccc(/C=C2\\SC(N)=NC2=O)cc1OC", "lipid storage change, negative = inhibition": "9.06% (inactive)", "cell number change": 8.06}, {"compound": "O=C(CSc1nnc2c(Cl)cc(C(F)(F)F)cn12)Nc1ccc2c(c1)OCO2", "lipid storage change, negative = inhibition": "18.7% (inactive)", "cell number change": -8.45}, {"compound": "COc1ccccc1NC(=O)c1cccc2c(Br)cccc12", "outcome": "inactive", "cell number change": -20.6}, {"compound": "O=C(Nc1ccccc1)c1ccc(CN2CCc3ccccc3C2)cc1", "lipid storage change, negative = inhibition": "-0.669% (inactive)", "cell number change": 7.26}, {"compound": "N#Cc1ccccc1S(=O)(=O)N1CCN(C(=O)C2CCC2)CC1", "lipid storage change, negative = inhibition": "14.4% (inactive)", "cell number change": 17.3}, {"compound": "O=C(O)CCn1c(=S)oc2ccccc21", "lipid storage change, negative = inhibition": "-6.79% (inactive)", "cell number change": 2.74}]}]}
